The values below come from PubChem BioAssay (NCATS).

SMILES strings stand for the structures. “And” between values parts separate entries of the source, which are not always exact repeats. Identical values can stand only once. Inconclusive results are not listed. Where a call stands in place of a potency, no number is given. The source made the active and inactive calls. Calls follow the shape of the dose curve; as a rule, active = well fitted inhibition curve with a large enough effect; inconclusive = small, poorly fitted or top-dose-only effect; inactive = no such curve, though single readings can be large or run the other way.
Potency is read from the fitted curve at half-maximal effect.

Sequence of Furin (Homo sapiens) (P09958 whole entry, looked up): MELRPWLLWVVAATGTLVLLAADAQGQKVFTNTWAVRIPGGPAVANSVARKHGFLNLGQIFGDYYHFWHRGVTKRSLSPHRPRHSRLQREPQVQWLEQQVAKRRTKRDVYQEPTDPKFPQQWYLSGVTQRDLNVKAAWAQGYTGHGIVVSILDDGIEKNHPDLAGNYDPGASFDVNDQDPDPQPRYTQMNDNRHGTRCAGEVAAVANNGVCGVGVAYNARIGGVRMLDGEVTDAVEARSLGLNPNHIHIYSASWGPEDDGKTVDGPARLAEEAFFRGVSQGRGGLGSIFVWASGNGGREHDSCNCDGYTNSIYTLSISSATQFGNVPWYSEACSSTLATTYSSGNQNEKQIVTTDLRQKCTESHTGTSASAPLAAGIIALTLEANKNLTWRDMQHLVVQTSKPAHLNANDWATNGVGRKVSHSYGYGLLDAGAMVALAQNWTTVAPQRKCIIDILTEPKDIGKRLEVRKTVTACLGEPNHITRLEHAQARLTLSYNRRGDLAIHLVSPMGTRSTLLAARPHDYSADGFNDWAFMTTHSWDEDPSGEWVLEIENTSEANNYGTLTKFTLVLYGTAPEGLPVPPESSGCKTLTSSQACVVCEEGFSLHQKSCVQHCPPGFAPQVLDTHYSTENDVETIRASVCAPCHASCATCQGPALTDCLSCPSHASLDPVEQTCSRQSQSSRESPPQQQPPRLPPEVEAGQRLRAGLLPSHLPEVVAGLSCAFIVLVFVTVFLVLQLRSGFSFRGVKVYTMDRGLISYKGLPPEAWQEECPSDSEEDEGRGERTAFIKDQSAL

The assay deals with Furin (Homo sapiens) (UniProt P09958). Kind of assay: Furin counterscreen qHTS for Zika virus inhibitors (AID 1347149). Also: nearly all actives have a fitted effect of over 70% in size. As to conditions: furin enzymatic counterscreen, fluorogenic substrate; series mostly up to 57.5 µM. The text has this:
Avindra Nath, Ph.D., National Institute of Neurological Disorders and Stroke (NINDS), Bethesda, MD
Radhakrishnan Padmanabhan, Ph.D., Georgetown University (GU), Washington D.C.
Zika Virus causes congenital defects, including microcephaly and is associated with Guillain-Barre syndrome, eningoencephalitis and myelitis in infected adult. […] Using a target-based approach, we hope to establish a screening paradigm to uncover novel, cell-active NS2B-NS3 protease (Zika Virus) specific inhibitors from NCATS' collection of small molecules using qHTS.
Four assay panel was created to identify potential Zika Virus inhibitors. Namely, (1) GU unlinked NS2B-NS3 AMC tagged protease qHTS, (2) GU unlinked NS2B-NS3 Rhodamine tagged protease qHTS, (3) NINDS linked NS2B-NS3 AMC tagged protease qHTS, (4) NINDS linked NS2B-NS3 Rhodamine tagged protease qHTS. Active compounds were re-acquired and re-screened to confirm inhibition. Inhibitors were further screened against various confirmatory and counterscreens in dose response format.
Early Translation Branch (ETB)
National Center for Advancing Translational Sciences (NCATS), Rockville, MD
National Institute of Health (NIH), Bethesda, Maryland
1536-well Furin BOC-RVRR-AMC Protocol:
Human recombinant Furin Serine Protease was purchased from Peprotech (catalog #450-47; full length; Rocky Hill, NJ). Briefly, 3 microL of enzyme (final concentrations of 5 nM), in assay buffer (100 mM HEPES pH 7.0, 1 mM CaCl2 with 0.01% Triton X-100) were dispensed into a 1,536-well solid-bottom black plate (Greiner Bio One, Monroe, NC). Twenty-three nL of compounds (final concentration range 7.28 nM to 114 microM) or control Furin Inhibitor I (Dec-RVKR-CMK; final concentration range 0.248 nM to 8.12 microM) were transferred via Wako Pin-tool (Wako Automation, Richmond, VA). Samples were incubated (RT, protected from light) for 15 minutes followed by a 1 microL substrate addition of BOC-RVRR-AMC (final concentration of 2 microM; Km = ~15 muM90). Plates were then read immediately on a ViewLux High-throughput CCD imager (PerkinElmer, Waltham, MA) equipped with standard UV fluorescence optics (340(30) nm excitation, 450(20) nm emission), then incubated (37C, protected from light) for 15 or 30 minutes (~9% conversion). The change in fluorescence intensity over the 15-minute reaction period was normalized against no-inhibitor and no-enzyme controls and the resulting percent inhibition data were fitted to a 4-parameter Hill equation. Furin Inhibitor I was used as intraplate control.
Background: The purpose of a counterscreen is to sort out artefacts and off-target activity.
On to `CCCc1nc(C)c2c(=O)[nH]c(-c3cc(S(=O)(=O)N4CCN(CC)CC4)ccc3OCC)nn12`, for which the Potency result was “inactive”. On to `OCc1ccc(-c2nn(Cc3ccccc3)c3ccccc23)o1`, for which the Potency was 27.1 µM (active).

With `COc1ccc(-c2ccc3cc(C(=O)O)ccc3c2)cc1C12CC3CC(CC(C3)C1)C2`, the Potency result was “inactive”.

Turning to `CCn1cc(C(=O)O)c(=O)c2cc(F)c(N3CCNCC3)cc21`, the Potency was 17.1 µM (active).

In the case of `O=C(O)c1ccc(-n2nc(-c3ccccc3O)nc2-c2ccccc2O)cc1`, the Potency entry was “inactive”. Consider `CNC1CCCN(c2c(F)cc3c(=O)c(C(=O)O)cn(C4CC4)c3c2OC)C1` (centres undefined), for which the Potency was 7.62 µM (active) and 24.1 µM (active). Turning to `COC(=O)Nc1nc2ccc(C(=O)c3ccccc3)cc2[nH]1`, the Potency entry is “inactive”. With `CNC(=O)c1cc(Oc2ccc(NC(=O)Nc3ccc(Cl)c(C(F)(F)F)c3)cc2)ccn1`, the Potency entry was “inactive”. With `Nc1nc(=S)c2[nH]cnc2[nH]1` the entry was “inactive”; with `CC(C)(Sc1cc(C(C)(C)C)c(O)c(C(C)(C)C)c1)Sc1cc(C(C)(C)C)c(O)c(C(C)(C)C)c1`, “inactive”; with `Nc1nc(N)c2nc(CNc3ccc(C(=O)NC(CCC(=O)O)C(=O)O)cc3)cnc2n1` (centres undefined), 19.1 µM (active). Regarding `COc1c(N2CCNC(C)C2)c(F)cc2c(=O)c(C(=O)O)cn(C3CC3)c12` (centres undefined), the Potency was 24.1 µM (active) and 27.1 µM (active). As to `COc1cc(NCc2ccc3nc(N)nc(N)c3c2C)cc(OC)c1OC`, the Potency is 17.1 µM (active). On to `O=C(O)c1cn(C2CC2)c2cc(N3CCNCC3)c(F)cc2c1=O`, for which the Potency is 24.1 µM (active).
